# Measured values reported in the supplement of paper PMC9254222.
# Over roughly 1,100 compounds, “Renilla luciferase signal (cell health) relative to plate median” has its median near 0.97; the highest 2% begin near 1.6. What follows is part of a selection rich in the highest values, with near analogues and random picks from the rest.
# Test system: HEK293T (UBE3A T485A transfected, BAR Wnt reporter)
# Test: Renilla luciferase signal (cell health) relative to plate median (fold (linear ratio)); higher = higher Renilla signal
# Conditions: 24 h
# How it was run: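 Each value averages four biological replicates in HEK293T cells grown at 4500 cells/well in DMEM with 10% FBS at 37°C and 5% CO2. The cells were transfected with a BAR firefly luciferase Wnt reporter, TK-Renilla and an expression plasmid, then four hours later robotically treated with the chemicals at 0.01–100 uM for 24 h. Dual-Glo luciferase signals were median-centred per plate, with the firefly/Renilla ratio reported as Wnt activity and raw Renilla as cell health.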
Structure (SMILES),Renilla luciferase signal (concentration: 0.01 uM),Renilla luciferase signal (concentration: 0.1 uM),Renilla luciferase signal (concentration: 1 uM),Renilla luciferase signal (concentration: 10 uM),Renilla luciferase signal (concentration: 100 uM)
"Cc1cc(Cc2ccc(N)c(C)c2)ccc1N [4,4'-Methylenebis(2-methylaniline)]",–,1.07,1.1,0.902,0.647
COC(=O)N(OC)c1ccccc1COc1ccn(-c2ccc(Cl)cc2)n1 [Pyraclostrobin],1.35,0.995,0.707,0.149,0.113
O=[N+]([O-])c1ccccc1 [Nitrobenzene],–,0.931,0.977,0.817,0.932
ClC1=C(Cl)C2(Cl)C3C4CC(C5OC45)C3C1(Cl)C2(Cl)Cl (configuration not stated) [Dieldrin],–,1.01,0.977,1.07,0.829
CCOC(=O)C(O)(c1ccc(Cl)cc1)c1ccc(Cl)cc1 [Chlorobenzilate],–,0.927,0.837,0.929,1.26
C#CC(C)(C)NC(=O)c1cc(Cl)cc(Cl)c1 [Propyzamide],1.38,1.2,1.12,1.09,1.72
COC(=O)c1ccccc1N [Methyl 2-aminobenzoate],–,1.09,1.07,1.11,1.51
CNC(=O)ON=CC(C)(C)SC [Aldicarb],1.1,0.924,0.97,0.918,1.72
O=c1n(Cl)c(=O)n(Cl)c(=O)n1Cl [Symclosene],1.05,0.995,0.923,1.18,1.88
CC(C)C1(C)N=C(c2nc3ccccc3cc2C(=O)O)NC1=O (configuration not stated) [Imazaquin],1.09,1.09,1.07,1.06,1.38
CNC(=O)ON=C(C)SC [Methomyl],0.945,0.951,1.1,1.04,1.25
CS(=O)(=O)NC(=O)c1cc(Oc2ccc(C(F)(F)F)cc2Cl)ccc1[N+](=O)[O-] [Fomesafen],–,0.998,1.11,1.03,1.19
CCCCOC(=O)c1ccccc1C(=O)OCCCC [Dibutyl phthalate],1.02,1.04,1.02,1.03,0.11
O=C(O)C(Cl)(Cl)Cl [Trichloroacetic acid],–,0.932,1.09,1.11,1.35
CC1C(c2ccc(Cl)cc2)SC(=O)N1C(=O)NC1CCCCC1 (configuration not stated) [Hexythiazox],0.957,0.999,0.929,0.977,0.244
CC(C)[C@H](C(=O)O[C@H](C#N)c1cccc(Oc2ccccc2)c1)c1ccc(Cl)cc1 [Esfenvalerate],0.932,0.969,0.846,0.908,0.397
CC(C)(C)C(O)C(Oc1ccc(Cl)cc1)n1cncn1 (stereo not drawn) [Triadimenol],1.01,0.885,0.844,0.906,0.699
CCc1cnc(C2=NC(C)(C(C)C)C(=O)N2)c(C(=O)O)c1 (configuration not stated) [Imazethapyr],1.11,0.962,0.96,0.991,1.58
O=S(=O)(O)C(F)(F)C(F)(F)C(F)(F)C(F)(F)C(F)(F)C(F)(F)C(F)(F)C(F)(F)F,0.967,0.956,0.993,0.948,0.944
O=C1C2CC=CCC2C(=O)N1SC(Cl)(Cl)Cl (stereo not drawn) [Captan],1.19,1.04,0.975,1.02,0.036
c1ccc(OP(Oc2ccccc2)Oc2ccccc2)cc1 [Triphenyl phosphite],–,1.06,1.18,1.24,1.16
O=P(Oc1ccccc1)(Oc1ccccc1)Oc1ccccc1 [Triphenyl phosphate],–,0.815,0.778,0.825,1.02
CC(Cc1ccc(OCC(=O)O)cc1)NCC(O)c1csc(C(F)(F)F)n1 (configuration not stated),–,0.796,0.849,0.912,1.28
CC(C)=CC1C(C(=O)OCc2coc(Cc3ccccc3)c2)C1(C)C (configuration not stated) [Resmethrin],1.12,1.04,0.974,1.01,0.166
CCCCC(CC)COC(=O)c1ccccc1C(=O)OCC(CC)CCCC (configuration not stated) [Di(2-ethylhexyl) phthalate],1.26,1.13,1.01,1.11,0.496

Structure (SMILES),Renilla luciferase signal (concentration: 0.01 uM),Renilla luciferase signal (concentration: 0.1 uM),Renilla luciferase signal (concentration: 1 uM),Renilla luciferase signal (concentration: 10 uM),Renilla luciferase signal (concentration: 100 uM)
CN=C=S [Methyl isothiocyanate],0.842,0.902,0.962,1.06,1.71
Fc1ccc(Oc2ccnc3cc(Cl)cc(Cl)c23)cc1 [Quinoxyfen],0.918,0.865,0.93,1.03,0.994
CCCN(CCC)c1c([N+](=O)[O-])cc(C(F)(F)F)cc1[N+](=O)[O-] [Trifluralin],1.09,1.16,1.12,1.13,1.59
"Clc1cc(Cl)c(Cl)cc1Cl [1,2,4,5-Tetrachlorobenzene]",–,0.579,0.572,0.454,0.504
ClC1=C(Cl)C2(Cl)C3C4CC(C5OC45)C3C1(Cl)C2(Cl)Cl (configuration not stated) [Endrin],–,0.878,0.941,0.842,0.349
C[n+]1ccc(-c2cc[n+](C)cc2)cc1 [Paraquat],0.802,0.782,0.9,0.995,2.18
O=C(O)c1nc(Cl)ccc1Cl [Clopyralid],0.962,0.828,0.985,1,1.8
CCC1(c2ccccc2)C(=O)N=C([O-])NC1=O.[Na+] (stereo not drawn) [Phenobarbital sodium],–,0.831,0.817,0.777,0.914
"Cc1cccc(C)c1N [2,6-Dimethylaniline]",–,0.815,0.773,0.833,0.897
O=S1OCC2C(CO1)C1(Cl)C(Cl)=C(Cl)C2(Cl)C1(Cl)Cl (configuration not stated) [Endosulfan],1.05,1.05,1.02,1.13,1.06
CCSC(=O)N(CC)C1CCCCC1 [Cycloate],0.797,0.996,0.924,1.01,1.15
CS(=O)(=O)c1cc(C(F)(F)F)ccc1C(=O)c1cnoc1C1CC1 [Isoxaflutole],0.938,0.74,0.954,0.778,2.79
COP(=O)(OC)O/C(C)=C/C(=O)N(C)C [Dicrotophos],1.19,1.16,0.994,1.09,1.78
C#CCN1C(=O)COc2cc(F)c(N3C(=O)C4=C(CCCC4)C3=O)cc21 [Flumioxazin],1.13,1.14,0.954,1.11,0.949
Cc1c(F)c(F)c(COC(=O)C2C(/C=C(\Cl)C(F)(F)F)C2(C)C)c(F)c1F (configuration not stated) [Tefluthrin],0.953,0.885,1.03,0.886,1.47
CC(C)(C)c1ccc(CSc2cnn(C(C)(C)C)c(=O)c2Cl)cc1 [Pyridaben],1.05,0.947,0.477,0.233,0.172
CN(C)C(=S)[S-].CN(C)C(=S)[S-].[Zn+2] [Ziram],–,0.814,0.726,0.999,0.0214
COc1cc(OC)nc(Sc2cccc(Cl)c2C(=O)[O-])n1.[Na+] [Pyrithiobac-sodium],1.11,1.16,0.967,1.07,1.69
"O=[N+]([O-])c1ccc(O)c([N+](=O)[O-])c1 [2,4-Dinitrophenol]",–,1.15,1.11,0.966,0.305
COP(=S)(OC)Oc1nc(Cl)c(Cl)cc1Cl [Chlorpyrifos-methyl],1.5,1.18,1.01,1.04,0.838
CC(C)(C)C(=O)C(Oc1ccc(Cl)cc1)n1cncn1 (stereo not drawn) [Triadimefon],1.42,0.867,0.961,1.05,0.777
CS(=O)(=O)c1ccc(C(=O)C2C(=O)CCCC2=O)c([N+](=O)[O-])c1 [Mesotrione],0.834,0.808,0.956,1.03,1.39
CSC(=O)c1c(C(F)F)nc(C(F)(F)F)c(C(=O)SC)c1CC(C)C [Dithiopyr],0.664,0.813,0.927,0.835,1.14
O=C1C2(Cl)C3(Cl)C4(Cl)C(Cl)(Cl)C5(Cl)C3(Cl)C1(Cl)C5(Cl)C24Cl (stereo not drawn) [Kepone],–,1.03,0.982,1,1.33
CCOc1ccc(C(C)(C)COCc2cccc(Oc3ccccc3)c2)cc1 [Etofenprox],–,1.01,1.12,0.95,1.14
